This is one part of a sample in which hits are shown more often than they occur.
IL-1B inflam inh: blocks inflammasome-driven IL-1 beta release; activity change, % at 57.5 µM; 360,000 compounds, 4.7% hits; THP-1 LPS/ATP IL-1B secretion, AlphaLISA, 16 h; hits give low values; in the data active means activity change below about -50%; inconclusive means mostly about -30% to -49%
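Secreted IL-1B measured by AlphaLISA bead assay after 16 h compound exposure of THP-1 cells; compounds (final up to 57.5 uM) added 1 h before LPS (250 ng/mL) and ATP (1.25 mM) stimulation; lower signal means less secretion.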
HT1080-NT tox: kills 2HG-producing HT-1080-NT fibrosarcoma cells | HT-1080-NT fibrosarcoma viability, CellTiter-Glo ATP luminescence, 48 h | Potency, µM (doses to about 46.1 µM), actives largely listed as cytotoxic | 360,000 compounds, 1.6% hits | AID 686970;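 further: NT is the 2HG producing partner of a matched IDH1 knockdown line; nearly all actives have a fitted effect of over 55% in size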
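Read-out is CellTiter-Glo luminescence after 10 minutes at room temperature, following 48 hours' compound treatment of HT-1080-NT cells (750 cells/well, RPMI, 5% FBS, 37 degrees C).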
HT1080 IDH1KD tx: HT-1080 IDH1 knockdown cell toxicity (counter line); HT-1080 IDH1 knockdown viability, ATP luminescence, 48 h; Potency, µM (series often up to 46.1 µM), usual class: cytotoxic; 360,000 compounds, 2% hits; AID 686971
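CellTiter-Glo luminescence after 48 h compound exposure at 37 degrees C of IDH1-knockdown HT-1080 cells in 5% FBS RPMI. %Activity scaled between DMSO wells and cell-free media wells, with curves fitted and assigned curve classes.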
TDP1 cell CPT: growth inhibition of DT40 Tdp1-/-;hTDP1 cells with camptothecin (screen for TDP1 inhibitors); chicken DT40 Tdp1-/-;hTDP1 cells + 20 nM CPT, ATP luminescence, 48 h; AID 686979; 420,000 compounds, 12% hits; Potency, µM (series often up to 46.2 µM), hits mostly inhibitors; further: nearly all actives have a fitted effect of over 55% in size
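Chicken DT40 Tdp1-/- cells complemented with human TDP1, 400 cells/well, exposed to compounds plus 20 nM camptothecin for at least 48 h at 37 C; viability read as ATP content by CellTiter-Glo luminescence.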
TDP1 cell noCPT: qHTS for Inhibitors of human tyrosyl-DNA phosphodiesterase 1 (TDP1): qHTS in cells in absence of CPT. DT40 Tdp1-/- hTDP1 cells, no CPT, ATP luminescence, 48 h. Potency, µM (top dose mostly 46.2 µM), most hits filed as inhibitors. 420,000 compounds, 15% hits; further: nearly all actives have a fitted effect of over 55% in size
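Readout: luminescence from CellTiter-Glo after 30 min in the dark at RT. Cells: DT40 Tdp1-/- with stable hTDP1, 400/well. Exposure: compounds alone, ≥48 hr, 37 °C.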
ALOX12 inh: inhibitors of human 12S-lipoxygenase ALOX12; AID 1671190; purified 12hLO, xylenol orange hydroperoxide absorbance; P18054; 580,000 compounds, 1.1% hits; Potency, µM (series often up to 108 µM), usual class: inhibitors
Target sequence (P18054 whole entry, looked up): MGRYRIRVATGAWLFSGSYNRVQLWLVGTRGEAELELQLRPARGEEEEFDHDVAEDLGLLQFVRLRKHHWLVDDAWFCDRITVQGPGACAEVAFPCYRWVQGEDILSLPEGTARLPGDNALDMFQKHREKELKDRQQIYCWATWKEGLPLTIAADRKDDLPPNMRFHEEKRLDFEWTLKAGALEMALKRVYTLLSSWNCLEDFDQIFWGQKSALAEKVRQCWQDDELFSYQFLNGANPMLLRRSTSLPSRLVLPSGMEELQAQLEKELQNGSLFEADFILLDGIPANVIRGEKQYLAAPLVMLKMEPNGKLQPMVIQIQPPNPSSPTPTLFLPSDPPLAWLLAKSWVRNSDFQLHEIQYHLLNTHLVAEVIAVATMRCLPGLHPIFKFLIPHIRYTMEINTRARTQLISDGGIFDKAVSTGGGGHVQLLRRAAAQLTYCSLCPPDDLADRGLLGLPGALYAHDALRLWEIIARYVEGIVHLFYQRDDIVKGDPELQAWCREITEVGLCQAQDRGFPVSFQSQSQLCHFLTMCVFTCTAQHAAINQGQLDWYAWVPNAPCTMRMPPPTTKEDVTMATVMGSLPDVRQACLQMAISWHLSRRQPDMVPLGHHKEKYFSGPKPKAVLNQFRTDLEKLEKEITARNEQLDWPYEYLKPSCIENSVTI
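Hydroperoxide product was detected by ferrous iron/xylenol orange as the 573 to 405 nm absorbance ratio. Arachidonic acid at 40 uM (final) was turned over for 30 min at room temperature by 150 nM human 12hLO, pH 7.0 Hepes buffer, after 15 min compound preincubation.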
A number is an active result; 0 = inactive; ? = inconclusive; - = not tested or not shown; ! = repeats disagree; [ ] = another dose, or the depositor's remark. Unless noted, the call rests on the fitted dose curve; in most records, active means well fitted curve in the direction sought with a large enough effect; inconclusive means small, poorly fitted or top-dose-only effect, or another doubt; inactive means no such curve, though single readings can be large; an effect the other way counts as inactive or inconclusive.

SMILES	IL-1B inflam inh	HT1080-NT tox	HT1080 IDH1KD tx	TDP1 cell CPT	TDP1 cell noCPT	ALOX12 inh
CC(C)c1nc2sc3c(=O)[nH]cnc3c2c2c1CCC2	0	0	0	0	0	0
COc1ccc(Nc2ccc(S(=O)(=O)N3CCCCC3)cc2[N+](=O)[O-])cc1	0	?	0	?	16µM	0
CCc1ccc2c(c1)/C(=N/OC)C(=O)N2	0	0	0	?	21µM	0
CC(C)(C)c1cc(=O)n(-c2ccccc2)[nH]1	-97.5	?	?	25.9µM	?	0
Cc1cccc(OC(C)C(=O)Nc2nc(-c3ccncc3)cs2)c1 (stereo not drawn)	0	0	0	?	23.1µM	?
Oc1ccc(Cl)cc1C=Nc1ccc(Br)cc1	0	?	0	0	0	0
O=C(c1cccc(Cl)c1)c1nn(-c2ccccc2)c(=O)cc1C(F)(F)F	-102	?	?	16µM	?	?
COc1cc(C(=O)N/N=C(\C)Cc2ccccc2)cc(OC)c1OC	0	1.2µM	1µM	0	0	0
CC1CCN(CCn2c(=S)[nH]c3ccccc3c2=O)CC1	0	0	0	0	0	0
CCC(C)C(=O)Nc1ccc(-c2nc3ccccc3o2)cc1 (stereo not drawn)	-	-	-	-	-	0
COc1ccc(Nc2nnc(-c3ccc(N4CCOCC4)c([N+](=O)[O-])c3)c3ccccc23)cc1	0	0	0	23µM	23µM	0
Cc1nc2n(c(=O)c1Cc1ccccc1)CN(Cc1ccccn1)CN2c1ccc(F)cc1	-	-	-	-	-	0
O=C(CSc1ncc(-c2ccccc2)n1CC1CCCO1)N1CCCCC1 (stereo not drawn)	0	0	0	0	0	0
COCC(=O)NNC(=S)NCc1ccc(C)cc1	-	-	-	-	-	0
COCCOCc1nc(C2CCN(C(=O)Nc3ccc(OC)c(OC)c3)CC2)no1	-	-	-	-	-	0
C[C@H]1C=C2C=C[C@H](C)[C@H](CC[C@@H]3C[C@@H](O)CC(=O)O3)[C@H]2[C@@H](OC(=O)[C@@H](C)CCO)C1	-	-	-	27µM	27µM	?
CC(C)Nc1nc2c(S(=O)(=O)c3cccc(Cl)c3)nnn2c2ccsc12	-	-	-	0	0	0
COc1ccc2c(C)c(CC(=O)Nc3cccc(Cl)c3)c(=O)oc2c1C	-	-	-	-	-	0
Cc1cc(C(=O)NCC2CCC3(CCN(Cc4ccc(-c5ccccc5)cc4)CC3)O2)n(C)n1 (stereo not drawn)	-	-	-	?	4.6µM	0
COc1ccc(S(=O)(=O)Nc2cccc(-c3ccc4nncn4n3)c2)cc1F	0	4.6µM	2.3µM	2.3µM	2.3µM	0
O=C(Cc1cccnc1)N1CCc2c(nc3cc(-c4ccccc4)[nH]n3c2=O)C1	-	-	-	-	-	0
CCCCc1c(-c2ccccc2OC)ncn1Cc1ccc(F)cc1F	-	-	-	-	-	0
O=c1cc(-c2cccc(F)c2)oc2ccc(Cl)cc12	-	-	-	-	-	0
COc1cc(OC)c(CN2CCC(Cc3ccccc3)CC2)cc1Br	-57.5	0	0	?	?	1µM
CCc1ccc(-c2nc(CSCC(=O)NCC(OC)OC)c(C)o2)cc1	-	-	-	-	-	0
SMILES	IL-1B inflam inh	HT1080-NT tox	HT1080 IDH1KD tx	TDP1 cell CPT	TDP1 cell noCPT	ALOX12 inh
Cc1ccc([N+](=O)[O-])c(OCCCN2CCC(Cc3ccccc3)CC2)c1	-60.3	?	?	20.6µM	20.6µM	0
COc1ccc(C(CNC(=O)Cc2ccc(-c3ccccc3)cc2)N(C)C)cc1 (stereo not drawn)	0	18µM	21µM	21µM	18µM	0
Cc1ccc(-n2ncc3c(=O)n(CC(=O)NCc4ccco4)cnc32)cc1C	0	?	?	10.3µM	6.51µM	0
CC(C)Cc1ccc(-c2cnc(CCC(=O)NC3=NCCS3)o2)cc1	-	-	-	-	-	0
CCCCC(=O)OC1=C(C(=O)c2ccccc2)N(CC)S(=O)(=O)c2ccccc21	-	-	-	21µM	7.3µM	0
CCN(CC)CCNC(=O)c1ccc2c(=O)n3nc(Nc4ccccc4)sc3nc2c1	-	-	-	5.8µM	4.61µM	?
Cc1ccc(S(=O)(=O)N2CCCC2CNC(=O)C(=O)Nc2ccc(F)cc2F)cc1 (stereo not drawn)	0	0	0	23µM	15µM	0
COc1ccc(-c2cn(C)c(=O)n3cc(CN(C)C)nc23)c(C(F)(F)F)c1	-	-	-	-	-	0
O=C(O)C(c1c[nH]c2ccc(Cl)cc12)N1CCc2ccccc2C1 (stereo not drawn)	-	-	-	-	-	0
CCOP(=O)(OCC)c1nc(-c2cccc3ccccc23)oc1NCc1ccc(OC)cc1	-75	?	?	?	?	?
COc1ccc(OC)c(NC(=O)c2c(-n3cnnn3)sc(C)c2C)c1	-	-	-	-	-	0
Cc1c(OCC(=O)NC2CCN(Cc3ccccc3)CC2)ccc2c3c(c(=O)oc12)CCC3	0	0	0	16.4µM	?	0
O=C(Nc1ccc(O)c(-c2nc3ccccc3o2)c1)C1(c2ccc(Br)cc2)CCCC1	0	0	0	?	13µM	0
O=C(NC1CCCCC1)O[C@H]1CC[C@@]23CCCN2C(=O)CCC[C@H]3[C@H]1Cc1ccccc1	-	-	-	-	-	0
COc1ccc(/C=C/C(=O)Nc2c(C)nn(C)c2C)cc1COc1ccc(Cl)cc1Br	?	0	0	18µM	?	0
C[C@@H]1CCCCO[C@H](CN(C)Cc2ccc(C(F)(F)F)cc2)[C@H](C)CN([C@@H](C)CO)C(=O)c2cc(NC(=O)Cc3ccccc3)ccc2O1	0	16µM	18µM	12µM	15µM	0
CN1CCN(CCCNC(=O)c2ccc3c(c2)N(Cc2ccccc2)CCS3)CC1	0	0	0	20.6µM	?	0
Cc1ccc(Nc2nc(CSc3nnnn3-c3ccccc3)cs2)cc1	0	0	0	?	18µM	0
Cc1cc(NC(=O)c2ccc(C)s2)n(-c2nc3ccccc3[nH]2)n1	0	0	0	?	21µM	0
O=C(O)CSc1nnc(CSc2nc3ccccc3s2)n1-c1ccccc1	0	0	0	0	0	0
CC(C)CCN(C(=O)Nc1ccc(Cl)c(Cl)c1)C1CCN(C(C)C)CC1	-	-	-	15µM	15µM	?
Cc1cc(N2C(=O)C(O)=C(C(=O)c3ccc(C)o3)C2c2ccc([N+](=O)[O-])cc2)no1 (stereo not drawn)	0	0	0	?	?	40µM
CC1(C)C(=O)N(CCN2CCC(C(=O)c3ccc(F)cc3)CC2)c2ccccc21	0	0	0	13µM	14.6µM	0
CN1CCN(S(=O)(=O)c2ccc(Br)s2)CC1	0	0	0	0	0	0
CC(C)(N)C(=O)N1CCCC(N2CCN(c3cccc(Cl)c3)CC2)C1 (stereo not drawn)	-	-	-	-	-	0
CCOc1cc(C)c(C(C)C)cc1S(=O)(=O)n1ccnc1C	-	-	-	-	-	0

Source: PubChem (National Center for Advancing Translational Sciences (NCATS))
